SMILES strings stand for the structures. Values joined by “and” are separate entries in the source; they are usually repeats but may differ in a detail not shown here. Identical values can stand only once. About 83,000 compounds went through this panel and 20% of them were active in at least one assay; those are over-represented in the sample as a whole.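 The endpoint reported here, percent growth, reads 100 for growth as untreated, 0 for no net growth and -100 for all cells dead.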 Active and inactive are the calls of the source. The calls were made as follows: active = growth percent below 10; inactive = the rest.

Data on six compounds can be found in PubChem BioAssay (NCI).

Holding throughout (test): NCI-60 one-dose screen, 48 h (100 = growth as untreated, 0 = no growth, -100 = all killed)
What all share (conditions): 10 µM unless noted

The subject of test [1] is HCT-15 colon.
Test [2] deals with HT29 colon.
Test [3] has as its system SNB-75 CNS.
The test system of test [4] is SNB-19 CNS.
In test [5] the test system is U251 CNS.
Test [6] relates to PC-3 prostate.
The test system of test [7] is SK-MEL-5 melanoma.
Test [8] concerns UACC-62 melanoma.
The test system of test [9] is LOX IMVI melanoma.
Test [10] has as its system SK-MEL-28 melanoma.
Test [11] concerns SK-MEL-2 melanoma.
The subject of test [12] is EKVX NSCLC.
Test [13] relates to SN12C renal.
Test [14] has as its system UO-31 renal.
Test [15] deals with TK-10 renal.
Test [16] relates to ACHN renal.
Test [17] relates to CAKI-1 renal.
Test [18] concerns A498 renal.
Test [19] deals with CCRF-CEM leukemia.
Test [20] has as its system MOLT-4 leukemia.

In the case of `CC(=O)c1nn(-c2ccccc2)/c(=N/N=Cc2cn(-c3ccccc3)nc2-c2cc3ccccc3oc2=O)s1`, the growth in [1] is 98.1% (inactive); in test [2], 109% (inactive); in [3] it was 104% (inactive); in test [4] it was 103% (inactive); in test [5], 91.6% (inactive); in [6], 101% (inactive). Also, the growth in [7] was 101% (inactive); in test [8], 92.9% (inactive); in test [9], 98.9% (inactive); in [10], 111% (inactive); in [11] it was 103% (inactive); in test [12], 97.2% (inactive). The growth in [13] was 105% (inactive); in test [14], 84% (inactive); in test [15] it was 103% (inactive); in [16], 101% (inactive); in test [17], 88.5% (inactive); in test [18], 120% (inactive). In addition, the growth in [19] was 101% (inactive); in [20], 95.9% (inactive).

As to `COc1ccc2c(c1)CCNC21C(=O)Nc2c(Br)cc(Br)cc21` (stereo not given), the growth was 104% (inactive) in test [1]; 104% (inactive) in test [2]; 70.6% (inactive) in [3]; 91.5% (inactive) in test [4]; 96.7% (inactive) in test [5]; 97.9% (inactive) in test [6]. In addition, the growth in test [7] is 98.4% (inactive); in test [8], 86.6% (inactive); in test [9], 102% (inactive); in [10] it was 101% (inactive); in test [11], 106% (inactive); in [12], 78.7% (inactive). Moreover, the growth in test [13] is 92.5% (inactive); in test [14] it was 62.1% (inactive); in [15] it was 106% (inactive); in [16], 93.7% (inactive); in [17], 82.8% (inactive); in [18], 67% (inactive). In addition, the values for the growth in test [19] and in [20] were 113% (inactive) and 95.9% (inactive), respectively.

`C=CCN1C=CC(=O)[C@H](O[Si](C)(C)C(C)(C)C)[C@@H]1/C=C/c1ccccc1`: the growth in [1] is -70.7% [100 µM] (active); in test [2] it was -73% [100 µM] (active); in test [3], -87.9% [100 µM] (active); in test [4], -92% [100 µM] (active); in test [5], -39.6% [100 µM] (active); in test [6], -76.2% [100 µM] (active). The growth is -84.9% [100 µM] (active) in test [7]; -78.2% [100 µM] (active) in test [8]; -43.9% [100 µM] (active) in test [9]; -68.2% [100 µM] (active) in [10]; -57% [100 µM] (active) in test [11]; -48% [100 µM] (active) in test [12]. For the same compound, the growth in test [13] was -74% [100 µM] (active); in test [14], -73.4% [100 µM] (active); in [15], -64.6% [100 µM] (active); in test [16], -73.1% [100 µM] (active); in test [17] it was -72.5% [100 µM] (active); in test [18] it was -88.8% [100 µM] (active). Moreover, the growth is -33.8% [100 µM] (active) in test [19] and -30.4% [100 µM] (active) in test [20].

For the compound `CON1CCC[C@]2(C)[C@H]3CC[C@@H]4[C@H]5[C@@H](O)C(C)(C)CC[C@]5(CO)CC[C@@]4(C)[C@]3(C)CC[C@H]2C1(C)C`, the growth in test [1] is 106% (inactive); in [2] it was 91.2% (inactive); in test [3], 98.7% (inactive); in test [4], 100% (inactive); in [5], 90% (inactive); in [6] it was 59.6% (inactive). Moreover, the growth in [7] was 102% (inactive); in test [8], 96% (inactive); in test [9], 87.7% (inactive); in [10], 107% (inactive); in test [11], 103% (inactive); in [12] it was 98.1% (inactive). Besides, the growth is 93.1% (inactive) in [13]; 95.2% (inactive) in [14]; 105% (inactive) in test [15]; 107% (inactive) in [16]; 97.4% (inactive) in test [17]; 114% (inactive) in test [18]. Moreover, the growth in test [19] was 94.5% (inactive); in test [20], 83.7% (inactive).

In the case of `O=C(Nc1cc(C(F)(F)F)cc(C(F)(F)F)c1)c1cc(Cl)ccc1O`, the growth in test [1] was -39.7% (active) and -24.9% (active); in test [2] it was 0.709% (active) and 1.2% (active); in test [3], -64.9% (active) and -39.3% (active); in test [4], 5.13% (active) and 12.9% (inactive); in test [5], -5.01% (active) and -11.5% (active); in test [6], 5.05% (active) and -0.956% (active). Also, the growth is -70.3% (active) in test [7]; -56% (active) and -42.8% (active) in [8]; -62.1% (active) and -58.6% (active) in test [9]; -33.4% (active) and -22.4% (active) in test [10]; -40.3% (active) in [11]; 1.8% (active) and 3.4% (active) in test [12]. For the same compound, the growth in test [13] was -4.82% (active) and -10.6% (active); in test [14], -64.4% (active) and -19.6% (active); in test [15], -8.88% (active) and 5.69% (active); in test [16], -14% (active) and 2.27% (active); in [17], -20.5% (active) and -23.8% (active); in test [18], -44.7% (active) and -69.3% (active). Besides, the growth in test [19] was -12.3% (active) and -10.4% (active); in [20], -38.9% (active) and -44.7% (active).

In the case of `CC/C=C\C/C=C\C[C@H](O)C/C=C1/C(=O)C=C[C@@H]1C/C=C\CCCC(=O)OC`, the growth is -25.8% (active) in [1]; -25.4% (active) in [2]; 53.3% (inactive) in test [3]; 20.2% (inactive) in test [4]; -73.3% (active) in test [5]; -36.6% (active) in test [6]. The growth is -94.9% (active) in test [7]; -56% (active) in [8]; -80.5% (active) in [9]; -38% (active) in test [10]; -16.9% (active) in test [11]; 24.8% (inactive) in [12]. In addition, the growth in test [13] is -29.2% (active); in test [14] it was -83.3% (active); in test [15] it was 5.09% (active); in test [16], -75.9% (active); in test [17], -1.75% (active); in test [18] it was 21.9% (inactive). For the same compound, the growth is -11.7% (active) in test [19] and -10.5% (active) in test [20].
